Screens as filed in PubChem.
The sample as a whole holds a higher share of hits than the screen did.
RECQ1 helicase = RECQ1 (human) helicase inhibition; RECQ1 DNA unwinding, red fluorescence kinetic read; Potency, µM (series often up to 57.3 µM), for the others: at the top dose activity, negative = inhibition, hits mostly inhibitors; AID 2549; 240,000 compounds, 0.54% hits; P46063;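 also: plate controls were vehicle for no effect and no enzyme for full effect; nearly all actives have a fitted effect of over 30% in size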
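50 nM RECQ1T1 preincubated 15 min with compound in Tris pH 8.0 buffer with MgCl2, DTT, Tween-20 and 2.5 ug/ml poly(dI-dC); started with 200 nM TAMRA/BHQ-2 forked duplex and 2 mM ATP. Unwinding read as fluorescence (525/598 nm), two reads 2 h apart.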
JMJD2E inh = blocks human JMJD2E demethylase activity | B2RXH2 | JMJD2E catalytic domain, FDH-coupled NADH fluorescence (FDH is formaldehyde dehydrogenase) | Potency, µM (highest dose often 57.1 µM), inactives show at the top dose activity change, negative = inhibition, usual class: inhibitors | 230,000 compounds, 1.6% hits; active = well fitted inhibition curve with a large enough effect, not every such curve was filed as active; inconclusive = small, poorly fitted or top-dose-only effect, or another doubt; inactive = no such curve, though single readings can be large or run the other way;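 also: 0% = wells with enzyme and -100% = buffer wells without enzyme; nearly all actives have a fitted effect of over 50% in size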
BLM inh = inhibitors of human Bloom syndrome helicase BLM. recombinant BLM DNA unwinding, fluorescence dequenching. Potency, µM (titrated, usually from 56.1 µM), without a hit: at the highest dose activity change, negative = inhibition, most hits filed as inhibitors. 350,000 compounds, 0.2% hits. AID 2528;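 also: plate controls were vehicle for no effect and no enzyme for full effect; nearly all actives have a fitted effect of over 35% in size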
TDP1 block = blocks human tyrosyl-DNA phosphodiesterase 1; Potency, µM (series often up to 130 µM), without a hit: at the highest dose activity change, negative = inhibition, most hits filed as inhibitors; recombinant TDP1, AlphaScreen DNA substrate cleavage; 350,000 compounds, 0.28% hits; Q9NUW8; AID 485290; also: nearly all actives have a fitted effect of over 40% in size
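Enzyme-compound mixtures sat 15 min at room temperature, followed by a 5 min reaction with 15 nM final substrate and 10 min with AlphaScreen beads. Recombinant human Tdp1 was used at 1 nM final.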
APEX1 inh = inhibitors of human APE1 endonuclease | P27695 | recombinant APE1, TAMRA/BHQ-2 abasic DNA cleavage fluorescence | Potency, µM (highest dose often 65.8 µM), without a hit: top-dose activity change, negative = inhibition, most hits filed as inhibitors | 350,000 compounds, 0.35% hits;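 also: plate controls were vehicle for no effect and reference inhibitor for full effect; nearly all actives have a fitted effect of over 55% in size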
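Quantitative HTS: incision of a TAMRA/BHQ-2 double-stranded substrate bearing a tetrahydrofuran abasic site by 0.75 nM APE1 raises fluorescence. Substrate 50 nM final, added after 15 min compound preincubation at room temperature; progress as third-minus-first kinetic read difference.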
L3MBTL1 inh = blocks human L3MBTL1; Potency, µM (highest dose often 57.1 µM), for inactives: top-dose activity, negative = inhibition, hits mostly inhibitors; AlphaScreen L3MBTL1–H3K9me1 peptide binding; 230,000 compounds, 0.66% hits; also: nearly all actives have a fitted effect of over 60% in size
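L3MBTL1 50 nM + b-AHA-H3(1-15)K9me1 75 nM, 30 min RT; compound added, 30 min RT; streptavidin donor/Ni-chelate acceptor beads 10 ug/mL each final, 30 min RT dark; AlphaScreen read.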
* hit, by the source's call; i = inactive; ? = inconclusive; . = not tested or not shown; ! = not active in a repeat; [ ] = dose if it differs, or a comment. Unless noted, calls follow the shape of the dose curve; as a rule, active = well fitted curve in the direction sought with a large enough effect; inconclusive = small, poorly fitted or top-dose-only effect, or another doubt; inactive = no such curve, though single readings can be large; an effect the other way counts as inactive or inconclusive. Unless noted, % is scaled to controls: 0 for no effect and ±100 for the full control effect; potency is read from the fitted curve at half-maximal effect.

SMILES	RECQ1 helicase	JMJD2E inh	BLM inh	TDP1 block	APEX1 inh	L3MBTL1 inh
O=C(N/N=C/c1cc(Br)ccc1O)c1ccncc1	13%	28µM*	2%	10%	1%	32µM*
N#Cc1c(-c2ccc3ccccc3c2)no[n+]1[O-]	.	.	.	.	-8%	.
COc1cc([N+](=O)[O-])cc(/C=N/NC(=O)CSc2nnc(-c3ccccc3)n2C)c1O	-3%	20µM*	-2%	-6%	-3%	.
O=C(NN=C1CCN(Cc2ccccc2)CC1)c1cc2ccccc2cc1O	-8%	28µM*	-23%	11%	-2%	-8%
COc1cccc(/C=N/NC(=O)c2ccc([N+](=O)[O-])cc2Cl)c1O	-10%	14µM*	-2%	11%	-3%	-9%
N#CC1=C(N)SC(N)=C(C#N)C1c1ccoc1	-14%	?	?	.	?	5µM*
Cc1ccc(Cl)cc1Nc1nc(-c2sc(NC(=O)c3ccco3)nc2C)cs1	i	25µM*	-5%	5%	?	-10%
COCC(C)NC(=O)C(C)N1c2cccc3cccc(c23)S1(=O)=O (centres undefined)	.	.	-1%	20µM*	-12%	.
CCSc1nnc(NC(=O)C2CCCCC2)s1	-1%	5%	-1%	9%	-4%	3%
N#Cc1ccccc1S(=O)(=O)N1CCN(C(=O)c2cc3c(s2)CCC3)CC1	.	.	.	5µM*	5.3µM*	?
COc1ccc(C2Nc3ccccc3C(=O)N2Cc2ccccc2C(F)(F)F)cc1COc1ccc(NC(C)=O)cc1 (centres undefined)	.	.	.	-13%	.	.
OC[C@H]1O[C@@](CO)(O[C@H]2O[C@H](CO)[C@@H](O)[C@H](O)[C@H]2O)[C@@H](O)[C@@H]1O	.	.	4%	5%	.	.
N#Cc1nc(-c2ccccc2)oc1N1CCC(C(N)=O)CC1	.	.	-1%	.	43%	.
O=C1c2ccccc2C(=O)N1c1cccc2ccncc12	.	.	.	2%	.	.
Cc1ccc(-c2cn(C[C@H]3CC[C@@H]([C@@H]4CC[C@H](Cn5cc(-c6ccc(C)cc6)nn5)O4)O3)nn2)cc1	.	.	-4%	.	-2%	48%
CN(C)CCCNc1nc(-c2ccccc2)nc2ccccc12	43%	-16%	20%	4%	5%	-2%
Cn1c2cc(S(C)(=O)=O)sc2c2cnn(Cc3ccccc3F)c(=O)c21	.	.	.	1%	.	.
Cc1ccc(NS(=O)(=O)c2cc3c(cc2Cl)NC(=O)C3)cc1C	.	.	.	0%	.	.
NC(C(=O)NC1C(=O)N2C(C(=O)O)=C(Cl)CSC12)c1ccccc1 (centres undefined)	i	?	7%	?	?	.
S=C(NCCN1CCOCC1)N/N=C/c1cccs1	.	.	-4%	.	-8%	.
COc1cccc([C@@H]2Oc3ccc(OC)cc3/C(=N/O[C@@H](C)CN3CCCCc4nc(C)c(C)cc43)[C@@H]2O)c1	9%[11.5 µM]	.	3%[12.4 µM]	5%[21 µM]	3%[12.4 µM]	.
COc1cc2c(cc1OC)-c1cc3nc4ccccc4nc3n1C(C)(C)C2	i	4.5µM*	-10%	13%	?	.
Cc1cc(C)cc(NC(=O)C(=O)NCC(c2ccc3c(c2)OCO3)N2CCOCC2)c1 (centres undefined)	.	.	-1%	9%	.	.
O=C1C=C(O)c2ccccc2C1=O	2%	?	-3%	4%	-7%	.
CCCCCc1cc(=O)oc2c(C(CCN3CCCC3)c3cc(OC)c(OC)c(OC)c3)c(OC)cc(OC)c12 (centres undefined)	i	22µM*	2%	.	-3%	.
SMILES	RECQ1 helicase	JMJD2E inh	BLM inh	TDP1 block	APEX1 inh	L3MBTL1 inh
Cc1nnc(NC(=O)c2sc3nc(-c4cccs4)cc(C(F)(F)F)c3c2N)s1	?	?	-13%	.	-9%	-1%
CCCCN1/C(=C/c2ccc3ccccc3[n+]2CC)Sc2ccccc21	i	14µM*	85%	2%	-6%	-19%
CC[C@H](C)[C@H](NC(=O)[C@H](Cc1ccccc1)NC(=O)[C@H](CCC(=O)O)NC(=O)[C@H](CCCCN)NC(=O)[C@H](C)NC(=O)[C@H](C)NC(=O)[C@H](CCC(N)=O)NC(=O)CNC(=O)[C@H](CCC(=O)O)NC(=O)[C@H](CC(C)C)NC(=O)[C@H](Cc1ccc(O)cc1)NC(=O)[C@H](CO)NC(=O)[C@H](CO)NC(=O)[C@@H](NC(=O)[C@H](CC(=O)O)NC(=O)[C@H](CO)NC(=O)[C@@H](NC(=O)[C@H](Cc1ccccc1)NC(=O)[C@@H](NC(=O)CNC(=O)[C@H](CCC(=O)O)NC(=O)[C@H](C)NC(=O)[C@@H](N)Cc1cnc[nH]1)[C@@H](C)O)[C@@H](C)O)C(C)C)C(=O)N[C@@H](C)C(=O)N[C@@H](Cc1c[nH]c2ccccc12)C(=O)N[C@@H](CC(C)C)C(=O)N[C@H](C(=O)N[C@@H](CCCCN)C(N)=O)C(C)C	-22%	.	1%	9%	?	.
CCN(CC)S(=O)(=O)c1ccc(S(=O)(=O)NCc2cccs2)cc1	.	.	-8%	.	3%	.
C/C(=N\NC(=O)c1cc(C)nc2ccccc12)c1ccccn1	.	.	.	-2%[56.1 µM]	17%	28µM*
O=c1cc(-c2ccc(O)cc2)oc2cc(O)cc(O)c12	-11%	11µM*!	-10%	7%	25µM*!	.
O=C(c1cccc(-n2cccc2)c1)N1CCN(S(=O)(=O)c2ccccc2)CC1	.	.	.	.	1.5µM*	4.5µM*
COc1ccc(C(=O)c2cn(CC(=O)Nc3ccc4c(c3)OCCO4)c3ccc(OC)cc3c2=O)cc1	.	.	10µM*	.	.	.
S=c1nc[nH]c2nc[nH]c12	i	20µM*	-2%	32µM*	47%	9%
CCc1cccc(NC(=O)c2c(N3CCCC3=O)c3cc(C)ccc3n2C)c1	.	.	-7%	6%	.	.
O=C1NC(=O)/C(=C/c2ccc(-c3cccc([N+](=O)[O-])c3)o2)S1	.	.	?	.	13µM*	-1%
COC(=O)/C(C(C)=O)=C(/C=C/C=C/N(C)C)N(C)C	11%	-5%	-1%	-15%	-11%	.
CC(C)c1ccc(NC(=O)CN2C(=O)c3cccc4cccc2c34)cc1	.	.	-8%	2%	.	.
COC(=O)CCCC1=CC2=C(c3ccccc3)C(=O)C(C)(OC(=O)C3CCCC3)C(=O)C2=CN1CC(C)C (centres undefined)	11%[11.5 µM]	18µM*!	-12%[12.4 µM]	17%[12.3 µM]	-5%[12.4 µM]	.
Cc1ccc(N(C(=O)Cn2nnc3ccccc32)C(C(=O)NCc2ccco2)c2cccnc2)cc1 (centres undefined)	-1%	-27%	-7%	3%	-11%	34%
CS(=O)(=O)c1ccc(C(=O)Nc2nc(-c3ccco3)c(-c3ccco3)s2)cc1	.	.	.	10%	-19%	7.1µM*
O=C(NNC(=O)c1cccs1)c1ccc(Cl)nc1	.	.	.	89µM*	9%	7%
CCOC(=O)c1cc[n+](CC(=O)c2ccc(F)cc2)cc1	-15%	32µM*	-10%	0%	9%	22%
CCC(=O)c1ccc(CCCCCC(=O)O)s1	-14%	4%	-4%	18µM*	?	.
N#Cc1c(N)nc(SCC(=O)C23CC4CC(CC(C4)C2)C3)c(C#N)c1-c1ccc(Cl)cc1	i	3.5µM*	-7%	6%	2%	.
O=[N+]([O-])c1ccc(Cl)c2cccnc12	i	3%	0%	1%	-7%	6%
O=c1cnnc(N/N=C/c2ccccn2)[nH]1	i	3.5µM*	-2%	.	1%	.
